ELG1 DNA repair: blocks ELG1-dependent DNA repair in HEK293T cells | actives 2.3% (n = 330,000) | Potency, µM (doses to about 46.1 µM), without a hit: top-dose activity change, negative = inhibition, hits mostly inhibitors | HEK293T ELG1-luciferase reporter, luminescence, 16 h; DNA damage induced by 5-fluorouridine | AID 504467; also: % is scaled to controls: 0 for no effect and ±100 for the full control effect; nearly all actives have a fitted effect of over 55% in size
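DMSO vehicle served as the neutral condition. Each well held 2,000 cells given 5-fluorouridine plus compound; after 16 hr at 37 °C/5% CO2, ONE-Glo was added and luciferase measured 30 min later.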
Rab9 prom act: activates the Rab9 promoter. Huh7 Rab9 promoter-luciferase reporter, luminescence, 24 h. Potency, µM (series often up to 9.22 µM), for the others: at the highest dose activation, negative = inhibition, usual class: activators. actives 2.8% (n = 320,000). AID 485297; also: % of control where 0% means no effect; nearly all actives have a fitted effect of over 60% in size
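Luciferase signal after 10 min detection reagent at ambient indicates Rab9 promoter upregulation; stably transfected Huh7 cells were treated 24 h with compound in DMSO at 37 °C, 5% CO2.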
ELG1 genotoxic: induces genotoxicity in HEK293T cells with luciferase-tagged ELG1. actives 1.3% (n = 330,000). AID 504466. HEK293T ELG1-luciferase reporter, luminescence, 16 h. Potency, µM (top dose mostly 46 µM), for inactives: at the top dose activity change, positive = activation, most hits filed as activators; also: % of control where 0% means no effect; nearly all actives have a fitted effect of over 60% in size
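Step 1: seed 2,000 HEK293T ELG1-luciferase cells per well. Step 2: add compound or DMSO, incubate 16 hr at 37 °C. Step 3: ONE-Glo, 30 min at room temperature, read luminescence.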
NPC1 promoter act: NPC1 promoter activation; Huh7 NPC1 promoter luciferase reporter, 24 h; Potency, µM (highest dose often 9.22 µM), inactives show top-dose activation, most hits filed as activators; actives 2.4% (n = 320,000); AID 485313; also: % of control where 0% means no effect; nearly all actives have a fitted effect of over 60% in size
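Compounds in DMSO were transferred onto Huh7 NPC1-luciferase reporter cells pre-incubated 2 h; after 24 h at 37 °C, Amplite reagent was dispensed and luminescence recorded 10 min later.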
FLuc modulator: inhibits or activates purified firefly luciferase, miR-21 counter-screen; Potency, µM (highest dose often 57.5 µM), inactives show top-dose activity change, negative = inhibition, usual class: inhibitors; P08659; AID 588342; purified FLuc, Km substrates, luminescence inhibition; actives 6.9% (n = 360,000);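 also: plate controls were vehicle for no effect and reference inhibitor for full effect; nearly all actives have a fitted effect of over 55% in size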
Target sequence (P08659 whole entry, looked up): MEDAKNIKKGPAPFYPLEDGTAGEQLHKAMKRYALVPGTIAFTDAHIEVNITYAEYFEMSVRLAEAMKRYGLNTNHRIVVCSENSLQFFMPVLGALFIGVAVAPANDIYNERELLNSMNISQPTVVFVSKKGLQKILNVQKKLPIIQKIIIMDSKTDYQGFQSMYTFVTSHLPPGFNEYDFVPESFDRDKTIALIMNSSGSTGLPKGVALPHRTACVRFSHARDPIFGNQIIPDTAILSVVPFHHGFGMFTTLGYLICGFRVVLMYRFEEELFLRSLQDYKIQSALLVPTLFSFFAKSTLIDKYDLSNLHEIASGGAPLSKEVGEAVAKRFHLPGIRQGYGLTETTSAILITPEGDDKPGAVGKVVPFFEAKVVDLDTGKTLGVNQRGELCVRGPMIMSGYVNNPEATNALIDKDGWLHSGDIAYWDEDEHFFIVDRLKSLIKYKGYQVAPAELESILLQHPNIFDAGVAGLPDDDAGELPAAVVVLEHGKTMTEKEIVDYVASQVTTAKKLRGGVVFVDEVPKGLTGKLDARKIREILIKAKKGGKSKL
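Biochemical qHTS of compounds, final roughly 60 µM downward over six points, against 10 nM purified firefly luciferase using Km concentrations of substrates (10 uM D-luciferin, 10 uM ATP) in Tris acetate pH 7.5 buffer; luminescence output.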
SMN2 splice up: enhancers of SMN2 splice variant expression | actives 2.8% (n = 210,000) | Potency, µM (top dose mostly 46.1 µM), for inactives: at the highest dose activity change, positive = activation, actives largely listed as activators | HEK293 SMN2-luciferase splicing reporter, luminescence, 30-36 h; also: % of control where 0% means no effect; nearly all actives have a fitted effect of over 55% in size
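HEK293 cells carry an SMN2 […]–luciferase reporter in which exon 7 inclusion puts luciferase in frame. Cells were plated 10-12 h before compound addition, then incubated 30-36 h at 37C. ONE-Glo luminescence was read; sodium butyrate at 4.5 mM final served as control.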
Starred values were filed as active, the others as inactive; ? = inconclusive; · = not tested or not shown. Hits are enriched below; roughly 9.4% of the tested compounds scored in any of these assays. Calls follow the shape of the dose curve; as a rule, active = well fitted curve in the direction sought with a large enough effect; inconclusive = small, poorly fitted or top-dose-only effect, or another doubt; inactive = no such curve, though single readings can be large; an effect the other way counts as inactive or inconclusive. Potency is read from the fitted curve at half-maximal effect.

SMILES	ELG1 DNA repair	Rab9 prom act	ELG1 genotoxic	NPC1 promoter act	FLuc modulator	SMN2 splice up
COc1ccc(NC(=O)CSc2nnc(N)s2)cc1	21%	14%	8%	9%	-12%	14%
COc1ccc(C(=O)N/N=C\c2ccc(OC)c(COc3ccccc3Br)c2)c(OC)c1	8.2µM*	-1%	-13%	-6%	5%	·
COc1ccc(NC(=S)c2ccccc2)cc1	?	?	?	?	11µM*	14µM*
O=C(Nc1cccc([N+](=O)[O-])c1)c1ccc2c(c1)OCCO2	?	?	?	3.5µM*	7.6µM*	18µM*
Cc1nn(-c2ccc(C(F)(F)F)cn2)c(C)c1Oc1ccccc1O	-5%	-1%	4%	6%	?	-11%
N#Cc1ccccc1Cn1cc(/C=N/Nc2ccc([N+](=O)[O-])cn2)c2ccccc21	6.5µM*	-9%	8%	-16%	3%	-17%
Nc1ncnc2c1ncn2[C@@H]1O[C@H](COP(=O)(O)OP(=O)(O)OC[C@H]2OC(O)[C@H](O)[C@@H]2O)[C@@H](O)[C@H]1O (some centres undefined)	·	·	·	·	·	-7%
Cc1nn(-c2ccc(F)cc2)c(Cl)c1/C=N/NC(=O)c1cccc(S(=O)(=O)N2CCCC2)c1	0%	-8%	14%	-5%	5%	-26%
c1ccc2c(N3CCOCC3)c3c(nc2c1)CCC3	-16%	-2%	-8%	-4%	1%	·
CC1=CC(=C(C#N)c2nc3ccccc3s2)C=C(C)N1c1ccc(F)cc1	?	30%	13%	24%	3.4µM*	?
CCn1nc(C)c(CNC(=O)c2cc(COc3ccccc3SC)on2)c1C	3%	-1%	-7%	0%	-16%	·
Cc1ccc(F)c(NC(=O)/C(C#N)=C(\O)c2ccc(C(C)(C)C)cc2)c1	-11%	5%	6%	8%	12µM*	?
S=C(Nc1ccc(N2CCOCC2)cc1)Nc1ccc2nc(-c3ccco3)c(-c3ccco3)nc2c1	?	4%	-2%	1%	15µM*	-12%
Cc1cccc(NC(=O)CSc2nc(C)cc(C)c2C(=O)Nc2ccc(Cl)cc2)c1	·	·	·	·	-1%	·
CN1CCC(=O)N([C@H](CSc2ccc(Br)cc2)c2ccccc2)CC1	?	?	?	?	17µM*	·
O=C(c1ccc(Cl)c(Cl)c1)N1CCN(c2ccccn2)CC1	-23%	-1%	-4%	-2%	0%	·
CCS(=O)(=O)c1ncc(N(Cc2cccc(F)c2)Cc2ccco2)c(C(=O)Nc2ccccc2Cl)n1	·	·	·	·	4%	·
COc1ccc(OCc2cc(C(=O)N(C)C3CCOCC3)no2)c2ccccc12	?	?	12%	?	15µM*	·
CCOc1ccccc1NC(=O)CN1C(=O)CC(c2ccco2)Sc2ccccc21 (centres undefined)	·	·	·	·	?	-33%
Cc1ccc(C(=O)CSc2nnc(C3CC3)n2C2CC2)s1	?	?	?	?	19µM*	·
COc1ccc(-c2cc3nc(-c4ccccc4)cc(C(F)(F)F)n3n2)cc1	·	·	·	·	-1%	1%
COc1ccc(NC(=O)C2CCCN2S(=O)(=O)c2cccc3nsnc23)c(OC)c1 (centres undefined)	3%	1%	-4%	-23%	0%	·
CCc1ccc(S(=O)(=O)Nc2cccc(-c3ccc(N4CCC(C)CC4)nn3)c2)s1	·	·	·	·	1.3µM*	·
Cc1ccccc1S(=O)(=O)Oc1ccc2ccc(O)cc2c1	?	-3%	8%	26%	17µM*	·
COC(=O)CNC(=O)CNC(=O)c1nn(-c2ccc(OC)c(Cl)c2)c(=O)c2ccccc12	-7%	2%	-1%	-8%	1%	-11%
Cc1cccc(Nc2nnc(-n3nc(C)cc3C)c3ccccc23)c1	·	·	·	·	?	137%
